Common to all, as to assay type: functional
The subject of assay [1] is Plasmodium falciparum. In words: GSK_TCMDC: Inhibition of Plasmodium falciparum 3D7 in whole red blood cells, using parasite LDH activity as an index of growth. Test compounds present at 2uM.
In assay [2] the test system is HepG2. In words: GSK_TCMDC: Percent inhibition of human HepG2 cell line. Test compounds present at 10uM.
Assay [3] relates to Plasmodium falciparum. Nature of the assay: GSK_TCMDC: Inhibition of Plasmodium falciparum Dd2 in whole red blood cells, using parasite LDH activity as an index of growth. Test compounds present at 2uM.

Drawing on ChEMBL document CHEMBL1157539, “Thousands of chemical starting points for antimalarial lead identification” (Nature, 2010), this text covers Inhibition for 34 compounds.

In general, Inhibition refers to the share of the control response that was lost under treatment. A higher Inhibition goes with a strong effect. For the compound `COc1cc(CCNCC(O)c2ccc([N+](=O)[O-])c(OCc3ccccc3)c2)cc(OC)c1OC.Cl` (stereo not drawn), the Inhibition in assay [1] stood at 98%; in assay [2] it was 11%.
The corresponding values for `C=CCOc1cc(Cc2cnc(N)nc2N)cc(OC)c1OC.Cl` are 81% and 0%.
In the case of `CCN(CC)CCCC(C)Nc1ccnc2cc(Cl)ccc12.O=P(O)(O)O.O=P(O)(O)O` (stereo not drawn) [CHLOROQUINE PHOSPHATE], the Inhibition stood at 96% in assay [3] and 12% in assay [2].
In the case of `CCN(CC)CCCN(C(=O)Nc1cc(F)cc(F)c1)c1nc(-c2ccc(F)cc2)cs1`, the Inhibition in assay [1] is on record as 82%; in assay [2] it was 27%.
Take `COc1cc2c(cc1C(F)(F)F)N(C(=O)Nc1ccc(Br)cn1)CC2`: the Inhibition in assay [1] is 97%; in assay [2], 16%.
As for `O=C(Nc1nccs1)c1sc2ccccc2c1O`, the Inhibition in assay [1] is listed as 96%; in assay [2], 0%.
The corresponding values for `O=C(NCCCCN1CCC(c2ccc3c(c2OCCOCCO)CCCC3)CC1)c1ccc(-c2ccc(C(F)(F)F)cc2)cc1` are 97% and 44%.
For `COc1ccc(CCN2CC[C@H](CNc3nc(-c4ccccc4)nc4ccccc34)C2)cc1S(N)(=O)=O.O=C(O)C(F)(F)F`, the Inhibition in assay [1] was found to be 85%; in assay [2], 54%.
The corresponding values for `S=C(Nc1ccc(Cl)cc1)Nc1ccc(Nc2ccccc2)cc1` are 84% and 14%.
As to `Br.Oc1ccc(CCNCCCCCNCCCc2ccc(Cl)cc2)cc1O`, the Inhibition in assay [1] worked out at 91%; in assay [2], 22%.
With `COc1ccc(Cl)cc1N1CCN(CCCNC(=O)c2ccc(-c3nc4c(C)cccc4[nH]3)s2)CC1`, the Inhibition in assay [1] is 98%; in assay [2], 0%.
In the same order, the values of `CC(Sc1nnc(-c2ccccc2Br)[nH]1)C(=O)Nc1ccc(F)cc1` (stereo not drawn) are 90% and 0%.
In the same order, the values of `O=CO.c1ccc2c3c([nH]c2c1)C(c1ccc2c(c1)CCO2)N(c1ncnc(N2CCN(CCCN4CCOCC4)CC2)n1)CC3` (stereo not drawn) are 80% and 37%.
Turning to `O=C(Nc1cccc(-c2nn3ccccc3c2-c2ccnc(Nc3cccc(F)c3)n2)c1)C1CCCCC1`, the figures for the Inhibition in assay [1] and in assay [2] were 85% and 44%, respectively.
The corresponding values for `COc1c(C2CCN(CCCCNC(=O)C=Cc3ccccc3C(F)(F)F)CC2)ccc2c1CCCC2` are 96% and 98%.
For `C[C@H]1CN(Cc2ccc(-c3cccc(CNC(=O)c4cccc(C(=O)c5ccc(Cl)c(Cl)c5)c4)c3)s2)CCN1.O=C(O)C(F)(F)F`, the Inhibition in assay [1] came out at 99%; in assay [2] it was 3%.
In the same order, the values of `Cc1ccccc1Oc1ccc(Nc2ccnc(Nc3cccc(C(N)=O)c3)n2)cc1C(F)(F)F.Cl` are 81% and 9%.
The corresponding values for `CN(C)Cc1cccc(-c2ccc(NC(=O)c3ccc4c(=O)n(Cc5cnn(C)c5)cnc4c3)cc2)c1` are 80% and 12%.
Regarding `Cl.O=C(NCCCCN1CCC(c2ccc3c(c2OCCCO)CCCC3)CC1)c1ccc(-c2ccc(C(F)(F)F)cc2)c(CO)c1`, the Inhibition in assay [1] was found to be 95%; in assay [2], 66%.
The corresponding values for `O=C(O)C(F)(F)F.O=C(O)CCc1ccc(-c2c[nH]c3ncc(-c4ccc5ncccc5c4)cc23)cc1` are 88% and 30%.
For `COc1cc(OC)cc(C(=O)Nc2nc(-c3ccc(NC(=O)c4ccccc4)cc3)cs2)c1`, the Inhibition in assay [1] is reported as 88%; in assay [2], 16%.
The corresponding values for `CC1(C)C(=O)N=C2C1=C(O)C(=O)c1ccccc12` are 93% and 0%.
On to `O=[N+]([O-])c1ccc(-n2nc(-c3cccnc3)n(Cc3ccco3)c2=S)c(Cl)c1`, for which the Inhibition in assay [1] amounted to 95%; in assay [2] it was 13%.
The corresponding values for `NC(=O)c1sc(-n2cnc3ccc(C(=O)NCCN4CCOCC4)cc32)cc1OCc1ccccc1C(F)(F)F.O=CO` are 81% and 0%.
The corresponding values for `COc1ccc(NC(=O)c2ccc(-c3cccc(OCc4ccccc4)c3)cc2)cc1N1CCN(C)CC1` are 85% and 29%.
The corresponding values for `COc1ccc(NS(=O)(=O)c2ccc(Oc3nc(C)nc4sc5c(c34)CCCC5)cc2)cc1` are 96% and 5%.
As for `CCN1CCN(c2cc(C)c3cc(NC(=O)c4ccc(C(C)(C)C)cc4)ccc3n2)CC1`, the Inhibition in assay [1] was 85%; in assay [2], 34%.
The corresponding values for `O=C(CN1C(=O)CC1S(=O)(=O)Cc1ccco1)NCCCCCCc1ccc(F)cc1` (stereo not drawn) are 95% and 0%.
The corresponding values for `CC(=O)Nc1ccc(CN2CCc3ccc(NS(=O)(=O)c4ccc(-c5cccc(C(F)(F)F)c5)cc4)cc3CC2)s1` are 82% and 23%.
In the same order, the values of `COc1ccc(/N=C(\N)Nc2ccccc2)nc1Cc1ccccc1` are 81% and 17%.
For `CC(C)C(=O)NC(NC(=S)Nc1ccc(Br)cc1)C(Cl)(Cl)Cl` (stereo not drawn), the Inhibition in assay [1] amounted to 93%; in assay [2] it was 0%.
On to `CC(=O)Nc1cccc(Nc2c3ccccc3nc3ccccc23)c1`, for which the Inhibition in assay [1] was 82%; in assay [2], 31%.
The corresponding values for `CCS(=O)(=O)c1ccc(/C(=N/OC)c2ccc[nH]2)cc1` are 85% and 0%.
As to `O=C(Nc1ccc(C(F)(F)F)cc1)c1cc(Cl)cc2nc(C(F)(F)F)[nH]c12`, the figures for the Inhibition in assay [1] and in assay [2] were 100% and 86%, respectively.
